According to PubChem BioAssay (Tox21):
“And” between values parts separate entries of the source, which are not always exact repeats. Identical values can stand only once. Records with an inconclusive call do not appear. Entries that show only a call come without a potency. The source holds several records for some structures; these can differ, active in one and inactive in another. The source made the active and inactive calls. Unless noted, the call rests on the fitted dose curve; in most records, active means well fitted curve in the direction sought with a large enough effect in the repeat runs; inconclusive means weak or mixed curves; inactive means no such curve, though single readings can be large; an effect the other way counts as inactive or inconclusive.

Tests used:
[1] = qHTS assay to identify aromatase inhibitors - cell viability counter screen (AID 743084);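 further: cells stimulated with testosterone during compound exposure; nearly all actives have a fitted effect of over 55% in size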; further: potency means the concentration at half of the fitted maximal effect
[2] = target: Aryl hydrocarbon receptor (Homo sapiens) (UniProt P35869); assay: qHTS assay to identify small molecule that activate the aryl hydrocarbon receptor (AhR) signaling pathway (AID 743085); further: nearly all actives have a fitted effect of over 15% in size; further: potency means the concentration at half of the fitted maximal effect;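 on activation: HG2L7.5c1 human HepG2 liver cells with stably integrated DRE-driven firefly reporter; series mostly up to about 70 µM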
Sequence of Aryl hydrocarbon receptor (Homo sapiens) (P35869 whole entry, looked up): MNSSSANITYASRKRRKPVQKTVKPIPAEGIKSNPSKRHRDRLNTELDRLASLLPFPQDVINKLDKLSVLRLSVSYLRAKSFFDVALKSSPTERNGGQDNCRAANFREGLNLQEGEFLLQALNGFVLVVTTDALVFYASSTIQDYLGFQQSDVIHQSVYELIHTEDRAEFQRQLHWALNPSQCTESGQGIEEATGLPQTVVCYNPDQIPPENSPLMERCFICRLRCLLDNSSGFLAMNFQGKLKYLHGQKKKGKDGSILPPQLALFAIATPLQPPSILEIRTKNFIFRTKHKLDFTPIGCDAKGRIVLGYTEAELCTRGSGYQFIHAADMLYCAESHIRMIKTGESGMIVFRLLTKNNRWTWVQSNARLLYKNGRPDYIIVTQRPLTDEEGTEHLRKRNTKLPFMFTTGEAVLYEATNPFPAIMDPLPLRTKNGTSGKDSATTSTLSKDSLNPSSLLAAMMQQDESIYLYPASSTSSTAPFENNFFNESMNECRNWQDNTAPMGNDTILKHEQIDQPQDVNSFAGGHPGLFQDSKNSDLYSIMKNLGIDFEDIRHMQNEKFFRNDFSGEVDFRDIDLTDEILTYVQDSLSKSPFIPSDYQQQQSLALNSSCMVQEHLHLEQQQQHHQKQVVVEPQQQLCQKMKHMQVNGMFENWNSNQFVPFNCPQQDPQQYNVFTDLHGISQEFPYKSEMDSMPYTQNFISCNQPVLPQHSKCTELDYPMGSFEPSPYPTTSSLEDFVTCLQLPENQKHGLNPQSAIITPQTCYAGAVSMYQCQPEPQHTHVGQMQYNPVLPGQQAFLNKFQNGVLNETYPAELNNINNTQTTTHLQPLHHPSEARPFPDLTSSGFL
How it was run: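 Reporter assay in engineered HepG2 line HG2L7.5c1, whose plasmid carries twenty dioxin responsive elements upstream of firefly luciferase. Treatment lasted 24 h at 37C; ONE-Glo luminescence gauged induction.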

[3] = qHTS assay to identify small molecule that activate the aryl hydrocarbon receptor (AhR) signaling pathway - cell viability counter screen (AID 743086);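 further: HepG2 liver cells carrying the AhR DRE luciferase reporter; series mostly up to about 70 µM; nearly all actives have a fitted effect of over 45% in size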
How it was run: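 HepG2-AhR-luc (HG2L7.5c1) cells, 4000/well, treated 24 h at 37 C with compound; viability measured as CellTiter-Fluor fluorescence after 30 min in the same wells as the luciferase read.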

[4] = qHTS assay to identify small molecule antagonists of the peroxisome proliferator-activated receptor gamma (PPARg) signaling pathway - cell viability counter screen (AID 743194); further: nearly all actives have a fitted effect of over 55% in size; further: potency means the concentration at half of the fitted maximal effect
How it was run: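 Cytotoxicity counter screen in PPARg-bla HEK293H cells, same wells as reporter assay. Compounds plus 50 nM rosiglitazone (final) for 17 h at 37 C, then viability read by CellTiter-Glo luminescence.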

[5] = qHTS assay for small molecule agonists of the antioxidant response element (ARE) signaling pathway - cell viability counter screen (AID 743203; calls by dose curve; further: nearly all actives have a fitted effect of over 55% in size; further: potency means the concentration at half of the fitted maximal effect)
How it was run: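 Parallel cytotoxicity read-out for the ARE-bla screen: HepG2 reporter cells, 16 hrs with compounds, then CellTiter-Glo luminescence.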

[6] = qHTS assay for small molecule activators of the heat shock response signaling pathway - cell viability counter screen (AID 743209); further: nearly all actives have a fitted effect of over 50% in size; further: potency means the concentration at half of the fitted maximal effect
How it was run: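 To flag cytotoxic compounds, HSE-bla HeLa cells plated at 1500 cells/well were dosed for 5 h at 37 C, followed by the reporter FRET read and then CellTiter-Glo, with luminescence recorded 30 min after reagent addition.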

[7] = target: Peroxisome proliferator-activated receptor gamma (Homo sapiens) (UniProt P37231); assay: qHTS assay to identify small molecule agonists of the peroxisome proliferator-activated receptor gamma (PPARg) signaling pathway (AID 743094; active means well fitted activation curve with a large enough effect in the signal ratio in the repeat runs, not every such curve was filed as active; the % refers to the signal ratio)
Sequence of Peroxisome proliferator-activated receptor gamma (Homo sapiens) (P37231 whole entry, looked up): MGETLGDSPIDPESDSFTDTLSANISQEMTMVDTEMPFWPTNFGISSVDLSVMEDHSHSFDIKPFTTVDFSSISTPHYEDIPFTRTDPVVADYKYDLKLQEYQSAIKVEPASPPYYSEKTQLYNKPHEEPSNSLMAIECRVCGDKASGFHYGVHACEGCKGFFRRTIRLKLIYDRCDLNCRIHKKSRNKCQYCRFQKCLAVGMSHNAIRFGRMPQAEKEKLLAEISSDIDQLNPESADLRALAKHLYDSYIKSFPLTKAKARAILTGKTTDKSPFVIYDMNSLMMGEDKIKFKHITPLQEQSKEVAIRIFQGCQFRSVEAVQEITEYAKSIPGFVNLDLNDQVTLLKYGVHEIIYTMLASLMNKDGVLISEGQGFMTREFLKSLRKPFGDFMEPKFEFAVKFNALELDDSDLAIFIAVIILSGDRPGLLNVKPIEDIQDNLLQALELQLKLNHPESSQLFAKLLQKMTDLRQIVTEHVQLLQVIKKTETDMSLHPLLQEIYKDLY
How it was run: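 Fluorescence-based beta-lactamase readout in HEK293H PPARg UAS-bla cells after 17 h compound exposure (37C) and 1 h B/G FRET substrate incubation at room temperature.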

[8] = qHTS assay for small molecule agonists of the antioxidant response element (ARE) signaling pathway (AID 743202; active means well fitted activation curve with a large enough effect in the signal ratio in the repeat runs, not every such curve was filed as active; the % refers to the signal ratio; further: potency means the concentration at half of the fitted maximal effect)
How it was run: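 HepG2 ARE-bla reporter line, 2,000 cells/well; 5 h preincubation 37 C/5% CO2; compound (DMSO) 16 h 37 C; B/G FRET substrate 2 h RT; fluorescence intensity.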

[9] = qHTS assay for small molecule activators of the heat shock response signaling pathway (AID 743210; active means well fitted activation curve with a large enough effect in the signal ratio in the repeat runs, with a control signal flat, not every such curve was filed as active; the % refers to the signal ratio; further: potency means the concentration at half of the fitted maximal effect;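 on activation: HeLa cells with beta-lactamase reporter driven by heat shock elements; series mostly up to about 63 µM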)
How it was run: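 Beta-lactamase reporter read-out: FRET substrate fluorescence after 2.5 h at RT, following 5 h compound treatment at 37 C of HeLa cells carrying HSE-driven bla reporter; quantitative HTS format.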

Row | SMILES | Potency [1] | Potency [2] | Potency [3] | Potency [4] | Potency [5] | Potency [6] | Potency [7] | Potency [8] | Potency [9] | activity change, negative = cytotoxicity [4] | viability change, negative = cytotoxic [5] | activation [9]
1 | Oc1c(Cl)cc(Cl)c(Cl)c1Cc1c(O)c(Cl)cc(Cl)c1Cl | 6.09 µM (active) | inactive | inactive | 173 nM (active) and 977 nM (active) and 1.68 µM (active) | 24.3 µM (active) and 8.63 µM (active) and 8.41 µM (active) | 21.8 µM (active) and 21.9 µM (active) and inactive | – | – | – | – | – | –
2 | CC(N)=O | inactive | inactive | inactive | – | – | inactive | inactive | inactive | inactive | – | – | –
3 | O=c1n(CC2CO2)c(=O)n(CC2CO2)c(=O)n1CC1CO1 (stereo not drawn) | inactive and 34.2 µM (active) | inactive | inactive | inactive | inactive | inactive | – | 4.33 µM (active) | 35.8 µM (active) and 43.6 µM (active) | – | – | –
4 | N[C@@H]1CONC1=O | inactive | inactive | inactive | inactive | – | inactive | – | inactive | inactive | – | – | –
5 | CCCCCCC(O)CCCCCCCCCCC(=O)O (stereo not drawn) | inactive | inactive | inactive | 21.9 µM (active) | – | inactive | – | – | inactive | – | – | –
6 | CCOC(=O)C(C)C(C)=O (stereo not drawn) | inactive | inactive | inactive | inactive | inactive | inactive | – | inactive | – | – | – | –
7 | CC(C)(C)c1ccc(O)c(C(C)(C)C)c1 | 48.4 µM (active) and 48.6 µM (active) | inactive | inactive | 48.8 µM (active) and 38.9 µM (active) | – | 48.8 µM (active) and 43.6 µM (active) | inactive | – | – | – | – | –
8 | COC(=O)[C@H]1[C@H]2C[C@@H]3c4[nH]c5cc(OC)ccc5c4CCN3C[C@H]2C[C@@H](OC(=O)c2cc(OC)c(OC)c(OC)c2)[C@@H]1OC | inactive | 68.5 µM (active) and 39.7 µM (active) | inactive | inactive | inactive | inactive | – | – | inactive | – | – | –
9 | CC(C)(C)NC(=O)[C@@H]1CN(Cc2cccnc2)CCN1C[C@@H](O)C[C@@H](Cc1ccccc1)C(=O)N[C@H]1c2ccccc2C[C@H]1O | 26.6 µM (active) | inactive | inactive | inactive | – | inactive | – | inactive | inactive | – | – | –
10 | [Cl][In]([Cl])[Cl] | inactive | inactive | inactive | – | inactive | inactive | – | – | – | – | – | –
11 | CCCCCC(=O)O[C@]1(C(C)=O)CC[C@H]2[C@@H]3CCC4=CC(=O)CC[C@]4(C)[C@H]3CC[C@@]21C | inactive | inactive | inactive | – | 54.1 µM (active) | inactive | inactive | – | – | – | – | –
12 | CCC(C)(C)C(=O)O[C@H]1C[C@@H](C)C=C2C=C[C@H](C)[C@H](CC[C@@H]3C[C@@H](O)CC(=O)O3)[C@H]21 | inactive | inactive | inactive | inactive | – | 54.9 µM (active) | inactive | – | – | – | – | –
13 | NC(Cc1ccc(Cl)cc1)C(=O)O (stereo not drawn) | inactive | inactive | inactive | – | – | – | inactive | – | – | 2.82% [at 0.55 µM] (inactive) | 0.376% [at 0.756 µM] (inactive) | 1.36% [at 0.55 µM] (inactive)
14 | c1cnc2cc3c(cc2n1)C1CNCC3C1 | inactive | inactive | – | inactive | inactive | inactive | inactive | inactive | inactive | – | – | –
15 | CCCCCCCCCCCC[N+](C)(C)C | inactive | inactive | inactive | – | inactive and 48.6 µM (active) and 61.1 µM (active) | – | inactive | 8.61 µM (active) | inactive | – | – | –
16 | c1ccc2c(c1)-c1cccc3c1c-2cc1ccccc13 | inactive | 8.43 µM (active) and 6.86 µM (active) | inactive | inactive | inactive | inactive | – | 1.34 µM (active) | – | – | – | –
17 | CCCN[C@H]1CCc2nc(N)sc2C1 | inactive | inactive | inactive | inactive | inactive | inactive | – | inactive | – | – | – | –
18 | BrC1CCC(Br)C(Br)CCC(Br)C(Br)CCC1Br (stereo not drawn) | – | inactive | inactive | 16.5 µM (active) | – | inactive | inactive | – | – | – | – | –
19 | CCCOC(=O)c1cc(O)c(O)c(O)c1 | – | 4.22 µM (active) and inactive | inactive | inactive | – | inactive | inactive | 15.3 µM (active) | inactive | – | – | –
20 | CCN(CC)c1ccc2c(C)cc(=O)oc2c1 | – | – | – | inactive | – | inactive | – | – | 31.1 µM (active) | – | – | –
21 | CC(C)(C)c1ccccc1 | – | – | – | – | – | inactive | – | inactive | inactive | – | – | –
22 | O=C(O)Cn1cnnn1 | – | – | – | inactive | inactive | inactive | – | inactive | inactive | – | – | –
23 | COc1nc(C)nc(Cl)c1NC1=NCCN1 | inactive | – | inactive | inactive | inactive | – | inactive | inactive | inactive | – | – | –
24 | COc1ccc(CCN(C)CCCC(C#N)(c2ccc(OC)c(OC)c2)C(C)C)cc1OC (stereo not drawn) | 27.3 µM (active) | – | – | inactive | – | inactive | – | – | – | – | – | –
25 | C/C=C/c1ccc(OCC)c(O)c1 | inactive | – | inactive | – | – | inactive | inactive | inactive | inactive | – | – | –
